This note sets out measurements from PubChem BioAssay (NCI).

Each structure is given as a SMILES string. Several values for one entry are separate records, joined by “and”; a condition that tells them apart may be missing. Equal values may be shown once. This is part of a sample that, as a whole, favours compounds with a hit. Of some 83,000 tested, about 20% had one in any assay.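 Single-concentration screen, 48 h exposure, 96-well plates. Endpoint: percent growth. Below 10 = active.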 Activity calls are given as the source filed them.

The test system of this assay is NCI-H460 lung. The assay is described as follows: NCI-60 one-dose screen, 48 h (100 = growth as untreated, 0 = no growth, -100 = all killed). The following applies: 10 µM unless noted. On the procedure:
Growth inhibition of the NCI-H460 human Non-Small Cell Lung tumor cell line is measured as a screen for anti-cancer activity. Cells are grown in 96 well plates and exposed to the test compound for 48 hours. Compounds are tested at a single concentration, which is 10^-5 M for most compounds. The reported endpoint is percent growth (GI% or GIPRCNT), where numbers from 0 - 100% represent growth inhibition, and numbers from -100% - 0 represent cell death. For example, a value of 40 represents 60% growth inhibition. A value of 0 means no net growth occurred over the course of the experiment. A value of -40 indicates 40% of cells at the beginning of the experiment died by the end of the experiment. A value of -100 means all cells are dead at the end of the experiment.
NCI-60 Human Tumor Cell Lines Screen was performed using the standard one-dose NCI protocol, which is described in more detail at https://dtp.cancer.gov/discovery_development/nci-60/default.htm.
Compounds with GIPRCNT values below 10 were considered active. Activity score was based on GIPRCNT using the following formula: […]
Score is 0 for GIPRCNT values of 100 or above, 50 for GIPRCNT values of 0, and 100 for GIPRCNT values of -100.
For the compound `CC(=O)Nc1cccc2c1CCCC2`, the growth is 101% (inactive) and 111% (inactive).
Turning to `CC(C)(C)c1ccc(O)c(CNC2CCCCC2)c1`, the growth was 103% (inactive) and 93.6% (inactive).
Then `CCNC(=O)Nc1ccc(-c2nc3c(c(N4CCOC[C@@H]4C)n2)CCN(C2COC2)C3)cc1`, with 25.7% (inactive) and 14.3% (inactive).
Under `Cc1nnc(NC/C=C/c2ccccc2)s1` stands 105% (inactive) and 108% (inactive).
`CCCCCN(CCCCC)CC(O)c1cc2c(c3ccccc13)CCCC2` (stereo not given): the growth is 38.7% (inactive) and 25.8% (inactive).
Then `CC12CCC(CC1)C(C)(C)O2`, with 118% (inactive).
Turning to `O=CC(O)C(O)C(O)CO` (stereo not given), the growth was 98.7% (inactive) and 111% (inactive).
For `OCCN1CCN(CCCN2c3ccccc3Sc3ccc(Cl)cc32)CC1`, the growth was 64.3% (inactive) and 85.1% (inactive).
With `NC(=O)NO`, the growth was 106% (inactive) and 62.3% (inactive).
Then `Nc1ccccc1Nc1ccccc1`, with 94.5% (inactive) and 104% (inactive); and `Cc1cc(C)c(N)c(Br)c1`, with 114% (inactive) and 101% (inactive).
Under `O=C1c2ccccc2C(=O)N1/N=C/c1ccc2c(c1)OCO2` stands 112% (inactive); under `Cn1c(=O)c2[nH]c(CCCCCCCCc3nc4ccccc4[nH]3)nc2n(C)c1=O`, 68.4% (inactive) and 73.6% (inactive); under `CC(O)Cn1cnc2c1c(=O)n(C)c(=O)n2C` (stereo not given), 118% (inactive).
`NS(=O)(=O)c1cc2c(cc1Cl)NC(C(Cl)Cl)NS2(=O)=O` (stereo not given): the growth was 110% (inactive) and 114% (inactive).
For the compound `O=C(Oc1cccc(OC(=O)c2ccccc2)c1)c1ccccc1`, the growth is 107% (inactive) and 94.2% (inactive).
For `Cc1ccc(S(=O)(=O)Nc2ccc3cc([N+](=O)[O-])ccc3c2[N+](=O)[O-])cc1`, the growth is 76.4% (inactive) and 91.3% (inactive).
Take `CCN(CC)CCOc1ccc2c(c1)C(=O)c1cc(OCCN(CC)CC)ccc1-2`: the growth was 46.2% (inactive) and 12.9% (inactive).
Regarding `CCN(CC)CCOc1ccc(/C=N/Nc2nc3c([nH]2)c(=O)n(C)c(=O)n3C)cc1`, the growth was 109% (inactive) and 105% (inactive).
Turning to `O=C=NC(c1ccccc1)(c1ccccc1)c1ccccc1`, the growth is 111% (inactive).
`COc1ccccc1C(C)=O`: the growth was 99.8% (inactive) and 109% (inactive).
For the compound `CCOC(=O)Nc1nc2ccccc2[nH]1`, the growth was 106% (inactive) and 22.4% (inactive).
Turning to `O=C(Nc1ccc([N+](=O)[O-])cc1Cl)c1cc(Cl)ccc1O`, the growth is 0.171% (active) and -3.23% (active).
In the case of `O=C1c2ccccc2C(=O)c2c(NCCNCCO)ccc(NCCNCCO)c21`, the growth was 1.72% (active) and 5.39% (active) and 5.06% (active).
Under `CC(CN=Cc1ccccc1O)N=Cc1ccccc1O` (stereo not given) stands 107% (inactive) and 100% (inactive); under `CC(C)CNC(=O)c1ccccc1C(=O)NC1(C(=O)NCC(C)C)CCCC1`, 108% (inactive) and 113% (inactive); under `COc1ccc(/C(C#N)=C/c2ccccn2)cc1`, 105% (inactive) and 103% (inactive).
For the compound `c1ccc(NCc2ccc3c(c2)OCO3)cc1`, the growth is 105% (inactive) and 99.4% (inactive).
Take `Nc1ccc2ccc(N)cc2c1`: the growth is 91.7% (inactive).
With `COc1ccc(CCN(C)CCCC(C#N)(c2ccc(OC)c(OC)c2)C(C)C)cc1OC` (stereo not given), the growth is 95.5% (inactive) and 111% (inactive) and 102% (inactive).
Consider `Fc1ccccc1Nc1n[nH]c(=S)s1`, for which the growth was 109% (inactive).
For the compound `CN(C)CCCNC1=C(Cl)C(=O)c2ccccc2C1=O`, the growth was 78.9% (inactive) and 83.8% (inactive).
For `CCOC(=O)Nc1ccc2c(c1)/C(=N\NC(N)=S)c1ccccc1-2`, the growth is 52% (inactive) and 58.4% (inactive).
On to `CC1CCCc2sc3nc(NNC(=O)c4cnccn4)n(-c4ccccc4)c(=O)c3c21` (stereo not given), for which the growth is 3.62% (active) and -47.3% (active).
With `CCCCCn1sc(=O)n(Cc2ccc(CNC(=O)C(C)c3ccc(CC(C)C)cc3)cc2)c1=O` (stereo not given), the growth was 102% (inactive) and 22.9% (inactive).
Turning to `CN1CCN(C2CCN(C(=O)Nc3cc(Oc4ccc(NC(=O)C5(C(=O)Nc6ccc(F)cc6)CC5)c(F)c4)ccn3)CC2)CC1`, the growth is -50.4% (active) and 77.2% (inactive).
Take `N/C(=N\N=C\c1ccc2c(c1)OCO2)N/N=C\c1ccc2c(c1)OCO2`: the growth was 104% (inactive) and 69.4% (inactive).
As for `CNc1cc(-c2cccc(OC(F)(F)F)c2)nc2ccc(N3CCCC3)cc12`, the growth was -68% (active) and -62.5% (active) and -65.4% (active).
Regarding `CCc1c(CC(=O)O)c2cc(C)ccc2n1Cc1ccc(Cl)cc1`, the growth is 103% (inactive) and 95.8% (inactive).
Turning to `COc1ccc(-c2cn[nH]c2-c2cc(OC)c(OC)c(OC)c2)cc1N`, the growth was 4.87% (active) and 8.68% (active).
